Activity calls are given as the source filed them. How the calls were made is not given here.
Tested on: HIV-1 nucleocapsid protein NCp7 (binding to TG oligonucleotide)
Assay: HIV Nucleocapsid (AID 346);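 further: potency is for inhibitors that block NC binding and lower polarization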
Settings: HIV-1 NC / fluorescein-TGTGTGTG probe, fluorescence polarization
Method in brief: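 Fluorescence polarization readout: labelled TG4xF oligo (10 nM) with 100 nM nucleocapsid protein, high-salt (250mM NaCl) Hepes pH 7.5 buffer containing zinc and fresh reducing agents. Compounds added by pin tool; incubation 1 hr, room temperature.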
Potency means the concentration at half of the fitted maximal effect.

Question: How did the Potency turn out when `COc1ccc(-n2c(=O)cnc3cnc(N4CCNCC4)nc32)cc1` was run?
Answer: > 20 µM (inactive)

Question: `COc1ccc(-c2nc3cnc(N4CCNCC4)nc3n(Cc3cccs3)c2=O)cc1` was tested. Which Potency did it give?
Answer: > 20 µM (inactive)

Question: `c1ccc(C(c2ccccc2)N2CCC3(CCNCC3)CC2)cc1` was tested. Which Potency did it give?
Answer: > 20 µM (inactive)

Question: How did the Potency turn out when `CN(Cc1ccco1)c1nc(-c2ccccc2C(F)(F)F)nc2ccccc12` was run?
Answer: > 20 µM (inactive)

Question: With `Cc1ccccc1-c1cncnc1N1CCNCC1` as the compound, how does the Potency read?
Answer: > 20 µM (inactive)

Question: For `CN(C)c1ncnc2ccc(-c3ccc4c(c3)OCO4)cc12`, which Potency is on record?
Answer: > 20 µM (inactive)

Question: With `COCCn1c(=O)c(-c2cc(F)cc(F)c2)nc2cnc(OCc3ccccc3)nc21` as the compound, how does the Potency read?
Answer: > 20 µM (inactive)

Question: How did the Potency turn out when `O=C(c1cc(C(F)(F)F)cc(C(F)(F)F)c1)N1CCC2(CC1)CCN(c1ccccn1)CC2` was run?
Answer: > 20 µM (inactive)

Question: `Cn1c(=O)c(-c2cc(F)cc(F)c2)nc2cnc(Oc3cccc(Cl)c3)nc21` was tested. Which Potency did it give?
Answer: > 20 µM (inactive)

Question: Which Potency does the source give for `O=C(c1ccncc1)N1CCC[C@@]2(CCN(c3ccncc3)C2)C1` here?
Answer: > 20 µM (inactive)

Question: For `N#CCCn1c(=O)c(-c2ccc(Cl)cc2)nc2cnc(N3CCNCC3)nc21`, which Potency is on record?
Answer: > 20 µM (inactive)

Question: `Cc1cnc(CNc2cc(-c3ccccc3C(F)(F)F)ncn2)cn1` was tested. Which Potency did it give?
Answer: > 20 µM (inactive)

Question: Which Potency does the source give for `Cc1cccc(CNc2ncnc3ccc(-c4cccnc4)cc23)c1` here?
Answer: > 20 µM (inactive)

Question: For `COCC(=O)N1CCC2(CCN(Cc3ccccc3OC)CC2)CC1`, which Potency is on record?
Answer: > 20 µM (inactive)

Question: With `COCCn1c(=O)c(-c2ccc(F)cc2)nc2cnc(N3CCOCC3)nc21` as the compound, how does the Potency read?
Answer: > 20 µM (inactive)

Question: How did the Potency turn out when `COC(=O)N1CCC[C@@]2(CCN(C(=O)Nc3cccc(C#N)c3)C2)C1` was run?
Answer: > 4 µM (inactive)

Question: For `COc1ccc(C(=O)N2CCC3(CCN(Cc4ccccc4OC)CC3)CC2)cc1`, which Potency is on record?
Answer: > 20 µM (inactive)

Question: Which Potency does the source give for `COc1ccccc1CN1CCC2(CC1)CCN(C(=O)c1ccncc1)CC2` here?
Answer: > 20 µM (inactive)

Question: How did the Potency turn out when `O=C(c1cc(C(F)(F)F)cc(C(F)(F)F)c1)N1CCC2(CCCN(c3ccccc3)C2)CC1` was run?
Answer: > 20 µM (inactive)

Question: `COc1cccc(Cn2c(=O)c(-c3ccccc3)nc3cnc(N4CCNCC4)nc32)c1` was tested. Which Potency did it give?
Answer: > 20 µM (inactive)

Question: How did the Potency turn out when `COc1cccc(-c2nccc(NCc3ccccc3)n2)c1` was run?
Answer: > 20 µM (inactive)

Question: With `COc1ccc(C(=O)N2CCC3(CCN(CC(C)C)CC3)CC2)cc1` as the compound, how does the Potency read?
Answer: > 20 µM (inactive)

Question: For `COc1ccc(NC(=O)N2CC3(CCN(C(=O)c4cccn4C)CC3)C2)cc1`, which Potency is on record?
Answer: > 20 µM (inactive)

Question: With `COc1ccccc1CN1CCCC2(CCN(S(=O)(=O)c3ccccc3)CC2)C1` as the compound, how does the Potency read?
Answer: > 20 µM (inactive)

Question: How did the Potency turn out when `N#CCCn1c(=O)c(-c2ccc(Cl)cc2)nc2cnc(N3CCOCC3)nc21` was run?
Answer: > 20 µM (inactive)
